Assay results taken from PubChem BioAssay (Tox21).
Records with an inconclusive call do not appear. Activity calls are given as the source filed them. Unless noted, calls follow the shape of the dose curve; as a rule, active = well fitted curve in the direction sought with a large enough effect in the repeat runs; inconclusive = weak or mixed curves; inactive = no such curve, though single readings can be large; an effect the other way counts as inactive or inconclusive.

Experiments:
[1] = target: Aryl hydrocarbon receptor (Homo sapiens) (UniProt P35869); assay: qHTS assay to identify small molecule that activate the aryl hydrocarbon receptor (AhR) signaling pathway (AID 743085);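 also: HG2L7.5c1 human HepG2 liver cells with stably integrated DRE-driven firefly reporter; series mostly up to about 70 µM; nearly all actives have a fitted effect of over 15% in size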
Summary of the method: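 Steps: seed HepG2-AhR-luc cells; allow 5 h at 37C; pin-transfer test compound or vehicle; incubate 24 h at 37C; add viability dye (30 min, 37C) and read fluorescence; add luciferase substrate (30 min, RT) and read luminescence.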

[2] = qHTS assay to identify small molecule that activate the aryl hydrocarbon receptor (AhR) signaling pathway - cell viability counter screen (AID 743086);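 also: HepG2 liver cells carrying the AhR DRE luciferase reporter; series mostly up to about 70 µM; nearly all actives have a fitted effect of over 45% in size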
Summary of the method: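 HepG2-AhR-luc (HG2L7.5c1) cells, 4000/well, treated 24 h at 37 C with compound; viability measured as CellTiter-Fluor fluorescence after 30 min in the same wells as the luciferase read.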

[3] = target: Peroxisome proliferator-activated receptor gamma (Homo sapiens) (UniProt P37231); assay: qHTS assay to identify small molecule agonists of the peroxisome proliferator-activated receptor gamma (PPARg) signaling pathway (AID 743094; active = well fitted activation curve with a large enough effect in the signal ratio in the repeat runs, not every such curve was filed as active; the % refers to the signal ratio)
Summary of the method: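 Following 5 h plating at 37C, PPARg-bla HEK293H cells receive compound or DMSO for 17 h; fluorescence intensity is recorded after LiveBLAzer B/G loading for 1 h at room temperature.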

[4] = target: Peroxisome proliferator-activated receptor gamma (Homo sapiens) (UniProt P37231); assay: qHTS assay to identify small molecule antagonists of the peroxisome proliferator-activated receptor gamma (PPARg) signaling pathway (AID 743191; calls by dose curve; also: series mostly up to about 63 µM; nearly all actives have a fitted effect of over 30% in size)
Summary of the method: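 GeneBLAzer PPARg UAS-bla HEK293H cells, 5 h post-plating, exposed to compounds 17 h at 37C. LiveBLAzer B/G FRET substrate added for 1 h at room temperature; beta-lactamase reporter read by fluorescence intensity.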

[5] = qHTS assay to identify small molecule antagonists of the peroxisome proliferator-activated receptor gamma (PPARg) signaling pathway - cell viability counter screen (AID 743194); conditions: Potency: co-treated with 50 nM rosiglitazone; also: nearly all actives have a fitted effect of over 55% in size
Summary of the method: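 Cytotoxicity counter screen in PPARg-bla HEK293H cells, same wells as reporter assay. Compounds plus 50 nM rosiglitazone (final) for 17 h at 37 C, then viability read by CellTiter-Glo luminescence.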

[6] = qHTS assay for small molecule agonists of the antioxidant response element (ARE) signaling pathway (AID 743202; active = well fitted activation curve with a large enough effect in the signal ratio in the repeat runs, not every such curve was filed as active; the % refers to the signal ratio)
Summary of the method: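 Agonist mode reporter screen: HepG2 cells with ARE-controlled beta-lactamase are incubated with test compounds for 16 h at 37 C, and beta-lactamase activity is measured as fluorescence of cleaved B/G FRET substrate.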

[7] = qHTS assay for small molecule agonists of the antioxidant response element (ARE) signaling pathway - cell viability counter screen (AID 743203; calls by dose curve; also: nearly all actives have a fitted effect of over 55% in size)
Summary of the method: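 Compounds in DMSO were pinned onto ARE-bla HepG2 cells plated 5 hrs earlier at 2,000 cells/well. Sixteen hours later at 37C/5% CO2, CellTiter-Glo was added and luminescence measured after 30 min at room temperature.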

[8] = qHTS assay for small molecule activators of the heat shock response signaling pathway - cell viability counter screen (AID 743209); also: nearly all actives have a fitted effect of over 50% in size
Summary of the method: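 Counter screen for cytotoxicity in HeLa HSE-bla reporter cells. Treatment was 5 h at 37 C; viability was detected by luminescent ATP assay (CellTiter-Glo) in the same wells as the beta-lactamase read.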

[9] = qHTS assay for small molecule activators of the heat shock response signaling pathway (AID 743210; active = well fitted activation curve with a large enough effect in the signal ratio in the repeat runs, with a control signal flat, not every such curve was filed as active; the % refers to the signal ratio;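 also: HeLa cells with beta-lactamase reporter driven by heat shock elements; series mostly up to about 63 µM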)
Summary of the method: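 Quantitative high-throughput format using an engineered HeLa line in which heat shock response elements drive beta-lactamase; after 5 h with compound, cells received a B/G FRET substrate and fluorescence was read.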

[10] = qHTS assay to identify small molecule agonists of the peroxisome proliferator-activated receptor delta (PPARd) signaling pathway - cell viability counter screen (AID 743211); also: nearly all actives have a fitted effect of over 55% in size
Summary of the method: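 Viability of GeneBLAzer PPARd UAS-bla HEK293H cells was assessed after 17 h compound incubation at 37C, using CellTiter-Glo reagent added after the reporter read and luminescence recorded 30 min later.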

[11] = target: Peroxisome proliferator-activated receptor delta (Homo sapiens) (UniProt Q03181); assay: qHTS assay to identify small molecule agonists of the peroxisome proliferator-activated receptor delta (PPARd) signaling pathway (AID 743212; calls by dose curve)
Summary of the method: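 Quantitative high-throughput agonist screen in a HEK293H beta-lactamase reporter line under UAS control. Compounds in DMSO, at 37 C. Fluorescence read after 2 h with FRET substrate at room temperature.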

[12] = qHTS assay to identify small molecule antagonists of the peroxisome proliferator-activated receptor delta (PPARd) signaling pathway - cell viability counter screen (AID 743213); also: nearly all actives have a fitted effect of over 50% in size
Summary of the method: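 In this counter screen, HEK293H cells carrying a UAS-beta-lactamase reporter are co-treated with test compounds and 300 nM L165041 (final) for 17 h at 37 C; cell viability is quantified by CellTiter-Glo luminescence.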

[13] = target: Peroxisome proliferator-activated receptor delta (Homo sapiens) (UniProt Q03181); assay: qHTS assay to identify small molecule antagonists of the peroxisome proliferator-activated receptor delta (PPARd) signaling pathway (AID 743215; active = well fitted inhibition curve with a large enough effect in the signal ratio in the repeat runs, not every such curve was filed as active; the % refers to the signal ratio;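 also: cells stimulated with agonist L165041 at 300 nM final during compound exposure; series mostly up to about 62 µM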)
Summary of the method: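 With L165041 present at 300 nM final, compounds were incubated 17 h at 37 C on PPARd UAS-bla HEK293H cells. A FRET-based beta-lactamase substrate was then applied for 2 h at room temperature and fluorescence intensity recorded.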

[14] = qHTS assay to identify small molecule antagonists of the farnesoid-X-receptor (FXR) signaling pathway - cell viability counter screen (AID 743221; active = well fitted cell-killing curve with a large enough effect in the repeat runs, not every such curve was filed as active; also: nearly all actives have a fitted effect of over 50% in size)
Summary of the method: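 Quantitative HTS of the Tox21 10K library run in parallel with the beta-lactamase reporter read. HEK 293T cells carrying a UAS-driven bla reporter got compound and 50 uM CDCA (final) for 16 h; ATP-based luminescence followed.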

[15] = target: Vitamin D3 receptor (Homo sapiens) (UniProt P11473); assay: qHTS assay to identify small molecule agonists of the vitamin D receptor (VDR) signaling pathway (AID 743222; calls by dose curve)
Summary of the method: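 VDR-bla cells were seeded, left 4 h, treated with compounds in DMSO for 16 h, incubated 2 h at RT with B/G FRET substrate, and read for fluorescence.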

[16] = target: Vitamin D3 receptor (Homo sapiens) (UniProt P11473); assay: qHTS assay to identify small molecule antagonists of the vitamin D receptor (VDR) signaling pathway (AID 743223; active = well fitted inhibition curve with a large enough effect in the signal ratio in the repeat runs, not every such curve was filed as active; the % refers to the signal ratio)
Summary of the method: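 Fluorescence from LiveBLAzer B/G FRET substrate, read after 2 h at room temperature, reflects beta-lactamase reporter activity in VDR-bla cells treated 16 h at 37C with compounds and agonist 1alpha,25-dihydroxyvitamin D3 (3 nM final).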

[17] = qHTS assay to identify small molecule agonists of the vitamin D receptor (VDR) signaling pathway - cell viability counter screen (AID 743224); also: series mostly up to about 63 µM; nearly all actives have a fitted effect of over 50% in size
Summary of the method: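 Here cell health was gauged by luminescent ATP detection (CellTiter-Glo, 30 min RT) in VDR-bla cells that had been incubated with test compounds for 16 h at 37C and 5% CO2.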

[18] = target: Bile acid receptor (Homo sapiens) (UniProt Q96RI1); assay: qHTS assay to identify small molecule antagonists of the farnesoid-X-receptor (FXR) signaling pathway (AID 743217; active = well fitted inhibition curve with a large enough effect in the signal ratio in the repeat runs, not every such curve was filed as active; the % refers to the signal ratio)
Summary of the method: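 In this cell-based antagonist screen, inhibition of CDCA-driven (50 uM final) UAS-beta-lactamase expression in HEK 293T cells was measured by FRET fluorescence following 16 h compound exposure at 37 °C.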

[19] = qHTS assay to identify small molecule agonists of the farnesoid-X-receptor (FXR) signaling pathway - cell viability counter screen (AID 743218); also: nearly all actives have a fitted effect of over 45% in size
Summary of the method: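 After 16 h at 37 C with test compounds, FXR-bla HEK 293T cells were given LiveBLAzer B/G substrate for 2 h at RT and then CellTiter-Glo; luminescence was taken after 30 min.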

[20] = target: Bile acid receptor (Homo sapiens) (UniProt Q96RI1); assay: qHTS assay to identify small molecule agonists of the farnesoid-X-receptor (FXR) signaling pathway (AID 743220; active = well fitted activation curve with a large enough effect in the signal ratio in the repeat runs, not every such curve was filed as active; the % refers to the signal ratio)
Summary of the method: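 Beta-lactamase reporter under UAS control in GeneBLAzer FXR HEK 293T cells (5000/well) measured with LiveBLAzer FRET substrate after 2 h at room temperature. Compound exposure lasted 16 h at 37C.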

Measured: Potency

Chain of Aryl hydrocarbon receptor (Homo sapiens) (P35869 whole entry, looked up): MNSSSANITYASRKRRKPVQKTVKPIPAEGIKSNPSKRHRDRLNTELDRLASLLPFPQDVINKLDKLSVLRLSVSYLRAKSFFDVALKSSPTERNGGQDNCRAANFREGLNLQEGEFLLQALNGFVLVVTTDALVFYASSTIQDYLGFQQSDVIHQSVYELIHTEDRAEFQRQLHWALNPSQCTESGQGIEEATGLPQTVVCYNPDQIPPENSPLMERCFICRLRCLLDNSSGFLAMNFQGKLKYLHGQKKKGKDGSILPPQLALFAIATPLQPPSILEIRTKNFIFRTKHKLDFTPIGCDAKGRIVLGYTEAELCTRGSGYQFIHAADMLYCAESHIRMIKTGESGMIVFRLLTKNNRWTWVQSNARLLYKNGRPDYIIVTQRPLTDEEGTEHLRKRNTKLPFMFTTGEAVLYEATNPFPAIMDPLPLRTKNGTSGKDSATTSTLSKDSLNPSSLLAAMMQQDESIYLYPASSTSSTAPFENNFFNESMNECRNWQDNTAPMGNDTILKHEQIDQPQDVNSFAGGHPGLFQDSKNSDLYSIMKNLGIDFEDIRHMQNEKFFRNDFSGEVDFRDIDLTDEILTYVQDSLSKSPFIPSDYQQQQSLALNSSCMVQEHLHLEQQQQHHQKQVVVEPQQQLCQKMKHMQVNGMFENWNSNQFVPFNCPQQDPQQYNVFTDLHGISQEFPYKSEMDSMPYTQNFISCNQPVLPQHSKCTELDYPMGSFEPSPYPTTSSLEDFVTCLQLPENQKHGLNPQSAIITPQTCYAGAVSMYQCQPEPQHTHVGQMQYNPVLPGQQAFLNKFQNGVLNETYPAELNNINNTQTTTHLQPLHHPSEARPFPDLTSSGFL
Chain of Peroxisome proliferator-activated receptor delta (Homo sapiens) (Q03181 whole entry, looked up): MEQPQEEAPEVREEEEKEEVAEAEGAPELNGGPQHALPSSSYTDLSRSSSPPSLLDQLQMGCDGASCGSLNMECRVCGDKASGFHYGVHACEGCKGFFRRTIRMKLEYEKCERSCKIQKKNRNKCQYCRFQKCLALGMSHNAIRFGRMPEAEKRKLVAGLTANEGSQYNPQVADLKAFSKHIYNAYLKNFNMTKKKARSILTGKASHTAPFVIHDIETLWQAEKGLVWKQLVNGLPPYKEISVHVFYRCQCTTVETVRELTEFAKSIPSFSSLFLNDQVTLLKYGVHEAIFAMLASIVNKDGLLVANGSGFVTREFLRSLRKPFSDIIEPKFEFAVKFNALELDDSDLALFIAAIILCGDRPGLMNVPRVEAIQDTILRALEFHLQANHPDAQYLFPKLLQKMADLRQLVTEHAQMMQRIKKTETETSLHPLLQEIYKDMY
Chain of Vitamin D3 receptor (Homo sapiens) (P11473 whole entry, looked up): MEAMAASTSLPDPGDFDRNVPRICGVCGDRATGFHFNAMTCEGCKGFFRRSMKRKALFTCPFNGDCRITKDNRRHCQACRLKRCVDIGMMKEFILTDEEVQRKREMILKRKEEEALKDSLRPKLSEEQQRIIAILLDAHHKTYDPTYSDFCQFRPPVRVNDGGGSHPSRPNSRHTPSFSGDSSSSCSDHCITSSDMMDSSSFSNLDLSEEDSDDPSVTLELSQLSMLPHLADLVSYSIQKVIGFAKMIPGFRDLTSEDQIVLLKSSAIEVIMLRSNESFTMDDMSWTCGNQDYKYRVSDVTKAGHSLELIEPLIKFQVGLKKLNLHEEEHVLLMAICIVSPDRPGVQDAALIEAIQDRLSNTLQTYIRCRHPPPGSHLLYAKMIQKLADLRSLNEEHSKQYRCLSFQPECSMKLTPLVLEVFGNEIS
Chain of Peroxisome proliferator-activated receptor gamma (Homo sapiens) (P37231 whole entry, looked up): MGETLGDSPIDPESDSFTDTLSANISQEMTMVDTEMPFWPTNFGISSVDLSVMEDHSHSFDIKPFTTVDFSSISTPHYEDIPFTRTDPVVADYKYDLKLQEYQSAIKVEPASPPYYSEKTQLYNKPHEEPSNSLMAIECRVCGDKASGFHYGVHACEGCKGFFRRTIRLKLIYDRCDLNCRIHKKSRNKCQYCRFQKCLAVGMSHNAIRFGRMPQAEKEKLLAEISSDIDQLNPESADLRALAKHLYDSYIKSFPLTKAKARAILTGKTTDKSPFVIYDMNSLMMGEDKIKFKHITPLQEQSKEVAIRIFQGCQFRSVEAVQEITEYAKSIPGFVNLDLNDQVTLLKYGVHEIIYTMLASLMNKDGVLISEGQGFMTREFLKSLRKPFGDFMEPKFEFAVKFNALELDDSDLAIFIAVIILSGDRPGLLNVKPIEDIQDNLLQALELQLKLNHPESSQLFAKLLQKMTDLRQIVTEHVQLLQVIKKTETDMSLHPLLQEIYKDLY
Chain of Bile acid receptor (Homo sapiens) (Q96RI1 whole entry, looked up): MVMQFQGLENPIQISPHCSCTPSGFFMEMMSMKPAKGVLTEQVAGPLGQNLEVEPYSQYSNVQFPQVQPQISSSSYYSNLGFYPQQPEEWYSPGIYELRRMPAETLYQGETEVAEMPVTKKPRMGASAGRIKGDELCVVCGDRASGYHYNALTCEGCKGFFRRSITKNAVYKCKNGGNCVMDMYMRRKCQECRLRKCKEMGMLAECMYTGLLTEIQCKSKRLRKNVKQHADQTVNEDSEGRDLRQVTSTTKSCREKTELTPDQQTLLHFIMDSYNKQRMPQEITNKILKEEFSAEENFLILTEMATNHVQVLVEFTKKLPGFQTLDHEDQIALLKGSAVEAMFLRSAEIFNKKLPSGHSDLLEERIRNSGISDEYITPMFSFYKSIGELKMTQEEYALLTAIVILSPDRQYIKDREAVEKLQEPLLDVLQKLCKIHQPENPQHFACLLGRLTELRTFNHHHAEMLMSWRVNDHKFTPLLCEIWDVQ

COC(=O)c1c(C(F)F)nc(C(F)(F)F)c(C2=NCCS2)c1CC(C)C
not listed: [18] | [19] | [20]
inactive: all other assays above

C=CC1CC=CCC1 (stereo not given)
not listed: [15] | [16]
inactive: all other assays above

CCCCc1c(C)nc(NCC)[nH]c1=O
not listed: [16] | [18] | [20]
inactive: all other assays above

[O]=[Cd]
not listed: [7] | [12] | [16] | [18] | [20]
inactive: all other assays above

Cc1cc(C)c(C(=O)P(=O)(C(=O)c2c(C)cc(C)cc2C)c2ccccc2)c(C)c1
not listed: [6] | [11] | [15] | [17] | [19]
inactive: all other assays above

O=C(NCO)NCO
not listed: [13] | [16] | [18] | [20]
inactive: all other assays above

O=C(O)c1cccc(Cl)c1
not listed: [6]
inactive: all other assays above

CCCCCCI
not listed: [15] | [16]
inactive: all other assays above
